Data on 40 sequences can be found in the OligoGym collection.
Also: reference of the scale not given here.

The target in one test is RNF167. Briefly: pooled miR-30 sensor sort-seq; sequence = guide strand. The conditions noted are these: shRNA.
Consider ATGTGTAGGAATCTGTTTCAGT, for which the sensor-assay potency score (higher = more potent) was -0.804.

As to TCACATTGTGTACTACAGCGGC, the sensor-assay potency score (higher = more potent) was -0.461.

As to TTTGGTAAGTCGATTCCGCTGG, the sensor-assay potency score (higher = more potent) was found to be 0.435.

Regarding TTCCTCTTGGTCTTCGTCCCCA, the sensor-assay potency score (higher = more potent) is -0.474.

The sequence AAGACTGACCCATTGACCGGGG had a sensor-assay potency score (higher = more potent) of -0.25.

On to TACTCGGAGCTTCTCTCCCCAA, for which the sensor-assay potency score (higher = more potent) was -1.19.

Regarding TTCCGGGTCTGAGTGAGCCAGG, the sensor-assay potency score (higher = more potent) was -1.12.

Take TTGTGTACTACAGCGGCACCAT: the sensor-assay potency score (higher = more potent) is -0.0886.

Turning to TTGGTAAGTCGATTCCGCTGGA, the sensor-assay potency score (higher = more potent) was found to be 0.395.

TACAACGAGCTATCATTACTGC gave a sensor-assay potency score (higher = more potent) of -0.205.

TTCCTCACTATTCCACACCATG had a sensor-assay potency score (higher = more potent) of -1.35.

The target in the next test is RNF170. Described as above. The following applies: shRNA.
Consider ATTCTCTCCATAATAGATCTGG, for which the sensor-assay potency score (higher = more potent) was -0.226.

TATATTATCATATAGGTACCTG came in with a sensor-assay potency score (higher = more potent) of -0.52.

The sequence TTCCAGACAACATAGAATCAAG displayed a sensor-assay potency score (higher = more potent) of -0.928.

TACATTAGCTCAGATATCCTAG gave a sensor-assay potency score (higher = more potent) of 0.22.

TATAACTGAATCATCATCCAGT displayed a sensor-assay potency score (higher = more potent) of 0.606.

TTAATCTAAGTAATTCTGGGGA gave a sensor-assay potency score (higher = more potent) of 0.33.

With TAGATCCATAATTCTCTCCATA, the sensor-assay potency score (higher = more potent) is -0.793.

In the case of ATGCAATCTCAGAACATCCTGA, the sensor-assay potency score (higher = more potent) is -0.378.

As to TAATTAATCTAAGTAATTCTGG, the sensor-assay potency score (higher = more potent) was -0.536.

Regarding TTATCATATAGGTACCTGCTGA, the sensor-assay potency score (higher = more potent) was -0.705.

As to TAATATTAGAACTTCAAACATG, the sensor-assay potency score (higher = more potent) was -0.991.

Take TAAGATAGAAAAAAGCTCCCAT: the sensor-assay potency score (higher = more potent) was 0.565.

In the next test the target is RNF19A. The test is described as above. The conditions noted are these: shRNA.
For TCTGCTTGTACTTCCAACCTGT, the sensor-assay potency score (higher = more potent) was 0.605.

With TATATTTAGAGATAAAACCTAT, the sensor-assay potency score (higher = more potent) is -0.374.

TAACATAATAGGAACACCGATA had a sensor-assay potency score (higher = more potent) of -0.784.

Regarding TTTGTTGTTCTAACAACTGTGC, the sensor-assay potency score (higher = more potent) was -0.162.

With TTGGGTTGTGTCTTGCTTCTGC, the sensor-assay potency score (higher = more potent) came out at 0.712.

With ATTTCTTTCATACACAACCAAC, the sensor-assay potency score (higher = more potent) is -1.69.

Regarding TTTTGTAATACTTATAACCTAA, the sensor-assay potency score (higher = more potent) is -0.606.

The sequence TTGTCGAGCAGCATCACAGGTC had a sensor-assay potency score (higher = more potent) of 0.0826.

Sequence TACAGTGGTAGCAAAACTCTGT registered a sensor-assay potency score (higher = more potent) of 0.121.

Sequence TACATCTGCTTGTACTTCCAAC came in with a sensor-assay potency score (higher = more potent) of -0.763.

Sequence TTTGTGCTTTGAAACATCCTTG had a sensor-assay potency score (higher = more potent) of 0.0546.

On to TTATATAAGCAGCACATCGTGG, for which the sensor-assay potency score (higher = more potent) was -0.73.

Another test addresses RNF219. Described as above. The conditions noted are these: shRNA.
The sequence TTGATCTGTGACTCCAAGCTGA displayed a sensor-assay potency score (higher = more potent) of 0.034.

In turn, TTTTGGATAAACATAAGCCTGA yielded a sensor-assay potency score (higher = more potent) of -0.319.

Consider TCTGTTATCAACTTCAGCCTTC, for which the sensor-assay potency score (higher = more potent) worked out at 0.456.

TTGATATAGGTCTTTGTTCTTA showed a sensor-assay potency score (higher = more potent) of -0.397.

Take TAAACAATCTATTTCGTCCTCA: the sensor-assay potency score (higher = more potent) amounted to 0.474.
